Source: PubChem BioAssay
For part of these data: Entries with a potency or affinity are not part of this list. Calls of active or inactive are those of the source.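 Rule for the calls, unless noted: active = thallium flux through the channel raised or lowered by more than 3 SD from vehicle-only wells, actives on both sides; inactive = the rest.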

Experiments:
[1] = antimalarial activity against Dd2 strain (AID 2302;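 active = growth inhibition above 50% at the single 2 µM test dose, taken to imply half-maximal potency below 2 µM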;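 note: 0% = DMSO untreated growth and 100% = chloroquine plus artemisinin killed control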); settings: P. falciparum Dd2 in RBCs, LDH growth readout, 72 h; at 2 µM; hits give high values
[2] = human hepatoma cell viability loss – ATP luminescence, cytotoxicity control for P. falciparum antimalarial project, primary screen (AID 2303;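 active = inhibition above 50%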;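 note: 0% = DMSO wells and 100% = digitonin-killed cells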); settings: HepG2 viability, 24-48 h, at 10 µM, hits give high values
[3] = molecular target: L-lactate dehydrogenase (Plasmodium falciparum (isolate CDC / Honduras)) (UniProt Q27743); assay: PfLDH activity inhibition – cell lysate, 3D7 strain, counter-screen for P. falciparum growth inhibition project (AID 2304; call rule not given here;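 note: 0% = vehicle and 100% = reference inhibitor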); settings: P. falciparum 3D7 crude extract, LDH APAD/NBT absorbance; at 2 µM; hits give high values
L-lactate dehydrogenase (Plasmodium falciparum (isolate CDC / Honduras)), sequence (Q27743 whole entry, looked up): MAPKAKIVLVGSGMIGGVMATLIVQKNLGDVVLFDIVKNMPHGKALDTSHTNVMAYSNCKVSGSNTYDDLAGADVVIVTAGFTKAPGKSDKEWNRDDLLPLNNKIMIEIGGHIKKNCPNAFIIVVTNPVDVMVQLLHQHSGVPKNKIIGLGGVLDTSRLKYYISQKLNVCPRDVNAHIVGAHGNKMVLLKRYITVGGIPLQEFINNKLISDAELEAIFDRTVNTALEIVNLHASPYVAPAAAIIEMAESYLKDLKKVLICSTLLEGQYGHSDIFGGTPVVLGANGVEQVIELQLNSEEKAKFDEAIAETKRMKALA

[4] = inhibition of 3D7 malaria parasite growth – strain 3D7 (AID 2306; call rule not given here;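 note: 0% = DMSO wells and 100% = chloroquine plus artemisinin control wells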); settings: P. falciparum 3D7 erythrocytic growth, LDH absorbance, 72 h; at 2 µM; hits give high values
[5] = molecular target: Plasmodium falciparum protein kinase 6 (PK6, PF3D7_1337100) (UniProt Q8IDW1); assay: PfPK6 kinase inhibitors, biochemical, TCAMS library (AID 1159586; call rule not given here); settings: recombinant PfPK6, Kinase-Glo ATP depletion luminescence
Plasmodium falciparum protein kinase 6 (PK6, PF3D7_1337100), sequence (Q8IDW1 1-305): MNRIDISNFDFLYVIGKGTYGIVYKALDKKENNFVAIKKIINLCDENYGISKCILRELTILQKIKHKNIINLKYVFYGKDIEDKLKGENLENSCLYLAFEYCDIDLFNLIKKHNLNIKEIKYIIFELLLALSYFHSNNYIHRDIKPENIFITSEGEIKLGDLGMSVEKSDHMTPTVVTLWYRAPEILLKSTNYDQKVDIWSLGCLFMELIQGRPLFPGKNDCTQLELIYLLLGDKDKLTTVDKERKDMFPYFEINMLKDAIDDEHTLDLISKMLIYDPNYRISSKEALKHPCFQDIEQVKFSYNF

[6] = molecular target: Protein kinase 7 (PK7), Plasmodium falciparum 3D7 (PF3D7_0213400) (UniProt Q7YTF7); assay: inhibition of Plasmodium PK7 catalytic activity – biochemical, TCAMS antimalarial set, Kinase-Glo luminescence (AID 1159587; call rule not given here); settings: recombinant PfPK7, Kinase-Glo ATP depletion luminescence
Protein kinase 7 (PK7), Plasmodium falciparum 3D7 (PF3D7_0213400), sequence (Q7YTF7 1-343): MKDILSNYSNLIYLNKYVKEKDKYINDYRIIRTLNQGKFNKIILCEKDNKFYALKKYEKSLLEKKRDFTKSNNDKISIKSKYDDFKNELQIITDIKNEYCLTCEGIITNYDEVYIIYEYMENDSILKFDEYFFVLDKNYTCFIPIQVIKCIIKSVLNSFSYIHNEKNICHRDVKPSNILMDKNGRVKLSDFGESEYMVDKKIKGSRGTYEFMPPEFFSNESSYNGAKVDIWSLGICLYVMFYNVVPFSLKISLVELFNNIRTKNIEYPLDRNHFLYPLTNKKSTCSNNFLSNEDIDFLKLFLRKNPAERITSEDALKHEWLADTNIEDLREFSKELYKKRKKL

[7] = molecular target: Calcium-dependent protein kinase 4 (Plasmodium falciparum (isolate 3D7)) (UniProt Q8IBS5); assay: PfCDPK4 kinase inhibitors, biochemical, TCAMS library (AID 1159588; cut-off not given, nearly all actives have IC50 up to about 0.91 µM); settings: recombinant PfCDPK4, Kinase-Glo ATP depletion luminescence
Calcium-dependent protein kinase 4 (Plasmodium falciparum (isolate 3D7)), sequence (Q8IBS5 whole entry, looked up): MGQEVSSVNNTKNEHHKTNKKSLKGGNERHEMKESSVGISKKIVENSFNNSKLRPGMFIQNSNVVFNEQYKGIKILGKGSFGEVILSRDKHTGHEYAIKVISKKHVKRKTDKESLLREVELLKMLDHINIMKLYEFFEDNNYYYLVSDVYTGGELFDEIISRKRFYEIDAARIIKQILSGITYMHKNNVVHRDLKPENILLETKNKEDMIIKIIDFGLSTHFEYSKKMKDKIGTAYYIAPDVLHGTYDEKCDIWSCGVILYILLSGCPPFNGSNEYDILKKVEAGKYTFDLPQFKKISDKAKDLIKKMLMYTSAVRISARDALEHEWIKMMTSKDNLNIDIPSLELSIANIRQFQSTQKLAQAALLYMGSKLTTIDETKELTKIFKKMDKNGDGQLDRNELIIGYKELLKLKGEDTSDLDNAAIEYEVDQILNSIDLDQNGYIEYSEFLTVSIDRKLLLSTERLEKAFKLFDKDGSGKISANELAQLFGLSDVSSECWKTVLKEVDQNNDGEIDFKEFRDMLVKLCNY

[8] = tested on: F380Y; assay: BK channel mutant inhibitors and activators – cell-based, U2OS BacMam, thallium flux, beta subunits, selectivity assay, profiling panel (AID 1259406); settings: U2OS BacMam BK variants, at 30 µM;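 note: initial slope of Thallos dye fluorescence rise after thallium is added; log ratio against the mean of 0.3% DMSO vehicle wells on the same plate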
[9] = tested on: F380Y/beta1; assay: as above; settings: U2OS BacMam BK variants, at 30 µM
[10] = tested on: F380Y/beta2Delta; assay: as above; settings: U2OS BacMam BK variants, at 30 µM
[11] = tested on: F380Y/beta4; assay: as above; settings: U2OS BacMam BK variants, at 30 µM
[12] = molecular target: Calcium-activated potassium channel subunit alpha-1 (Homo sapiens) + Leucine-rich repeat-containing protein 26 (Homo sapiens) (UniProt Q12791+Q2I0M4); assay: as above; settings: U2OS BacMam BK variants, F380Y/Slo1WT/gamma1, at 30 µM
Calcium-activated potassium channel subunit alpha-1 (Homo sapiens) + Leucine-rich repeat-containing protein 26 (Homo sapiens), sequence (Q2I0M4 whole entry, looked up, one chain of several): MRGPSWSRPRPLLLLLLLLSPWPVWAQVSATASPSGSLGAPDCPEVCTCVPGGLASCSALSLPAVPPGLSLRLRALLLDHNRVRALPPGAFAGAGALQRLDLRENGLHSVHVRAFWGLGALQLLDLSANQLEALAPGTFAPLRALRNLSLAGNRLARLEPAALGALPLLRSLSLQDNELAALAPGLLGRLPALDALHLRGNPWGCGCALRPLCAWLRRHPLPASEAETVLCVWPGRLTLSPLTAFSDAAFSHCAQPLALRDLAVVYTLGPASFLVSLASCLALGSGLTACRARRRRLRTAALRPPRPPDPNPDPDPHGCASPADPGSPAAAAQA

[13] = tested on: R275C; assay: as above; settings: U2OS BacMam BK variants, at 30 µM
[14] = tested on: R275C/beta1; assay: as above; settings: U2OS BacMam BK variants, at 30 µM
[15] = tested on: R275C/beta2Delta; assay: as above; settings: U2OS BacMam BK variants, at 30 µM
[16] = tested on: R275C/beta4; assay: as above; settings: U2OS BacMam BK variants, at 30 µM
[17] = tested on: R275C/Slo1WT/beta2; assay: as above; settings: U2OS BacMam BK variants, at 30 µM

Cc1cccc(Nc2nc(NCCCCN)nc3cc[nH]c(=O)c23)c1
inactive: inhibition [2] 34% | inhibition [3] 0% | outcome [5] | outcome [6]
active: growth inhibition [1] 97% | growth inhibition [4] 98%

COc1ccc(Nc2ncc(OC)c(Nc3ccccc3C(N)=O)n2)cc1N1CCN(C)CC1
active: growth inhibition [1] 96% | inhibition [2] 63% | growth inhibition [4] 100%
inactive: inhibition [3] 0% | outcome [6] | outcome [7]

O=C(Nc1cccc(-c2nn3ncccc3c2-c2ccnc(Nc3cccc(-c4cnco4)c3)n2)c1)c1c(F)cccc1F
active: growth inhibition [1] 98% | inhibition [2] 96% | growth inhibition [4] 97%
inactive: inhibition [3] 2% | outcome [5] | outcome [6]

CCn1c(-c2nonc2N)nc2c(-c3cccc(NC(=O)NC45CC6CC(CC(C6)C4)C5)c3)ncc(OCCCN)c21
active: growth inhibition [1] 63% | inhibition [2] 100% | growth inhibition [4] 94%
inactive: inhibition [3] -2% | outcome [5] | outcome [6]

OC1CCC(Nc2ccc3ncc(-c4ccc(Cl)cc4)n3n2)CC1 (configuration not stated)
active: growth inhibition [1] 98% | inhibition [2] 57% | growth inhibition [4] 97%
inactive: inhibition [3] 0% | outcome [5] | outcome [7]

CNC(=O)c1ccccc1Nc1nc(Nc2ccc(N3CCN(C)CC3)nc2)ncc1C
inactive: inhibition [3] 4% | outcome [6] | outcome [7]
active: growth inhibition [1] 50% | inhibition [2] 75% | growth inhibition [4] 92%

Cc1ccc(Nc2ccnc(Nc3ccc4c(c3)CS(=O)(=O)C4)n2)cc1O
inactive: inhibition [3] 5% | outcome [6] | outcome [7]
active: growth inhibition [1] 76% | inhibition [2] 82% | growth inhibition [4] 102%

O=c1[nH]ccc2nc(N[C@@H]3CCNC3)nc(Nc3cc(Cl)cc(Cl)c3)c12
active: growth inhibition [1] 99% | inhibition [2] 99% | growth inhibition [4] 101%
inactive: inhibition [3] -2% | outcome [5] | outcome [6]

NS(=O)(=O)c1ccc(Nc2nccc(-c3c(-c4cccc(NC(=O)c5c(F)cccc5F)c4)nn4ccccc34)n2)cc1
active: growth inhibition [1] 89% | inhibition [2] 83% | growth inhibition [4] 93%
inactive: inhibition [3] -7% | outcome [6] | outcome [7]

O=C(Nc1cccc(-c2nn3ncccc3c2-c2ccnc(Nc3ccccc3)n2)c1)c1c(F)cccc1F
active: growth inhibition [1] 96% | inhibition [2] 51% | growth inhibition [4] 98%
inactive: inhibition [3] 0% | outcome [5] | outcome [6]

CCn1c(-c2nonc2N)nc2c(-c3cccc(NC(=O)Nc4cccc(C#N)c4)c3)ncc(OCCCN)c21
active: growth inhibition [1] 80% | growth inhibition [4] 92%
inactive: inhibition [2] 37% | inhibition [3] 0% | outcome [5] | outcome [6]

NS(=O)(=O)c1cccc(Nc2nc(N[C@@H]3CCNC3)nc3cc[nH]c(=O)c23)c1
inactive: inhibition [2] 7% | inhibition [3] 0% | outcome [5] | outcome [6]
active: growth inhibition [1] 98% | growth inhibition [4] 99%

CC(=O)Nc1cccc(Nc2nccc(-c3c(-c4cccc(NC(=O)c5c(F)cccc5F)c4)nn4ncccc34)n2)c1
active: growth inhibition [1] 51% | inhibition [2] 83% | growth inhibition [4] 96%
inactive: inhibition [3] 5% | outcome [6]

CCOC(=O)C1CCCN(C(=O)Nc2c(-c3ccccc3)noc2C)C1 (configuration not stated)
inactive: log fold change Tl+ flux [8] 0.0297 | log fold change Tl+ flux [9] -0.0223 | log fold change Tl+ flux [10] -0.00149 | log fold change Tl+ flux [11] 0.0159 | log fold change Tl+ flux [12] 0.00293 | log fold change Tl+ flux [13] -0.0483 | log fold change Tl+ flux [14] -0.0144 | log fold change Tl+ flux [15] -0.0161 | log fold change Tl+ flux [16] -0.0185 | log fold change Tl+ flux [17] 0.00733

Cc1ccc(S(=O)(=O)c2ncsc2SCc2ccc(Cl)cc2Cl)cc1
inactive: log fold change Tl+ flux [8] 0.0356 | log fold change Tl+ flux [9] -0.0176 | log fold change Tl+ flux [10] 0.0366 | log fold change Tl+ flux [11] -0.0184 | log fold change Tl+ flux [12] 0.00897 | log fold change Tl+ flux [13] -0.00241 | log fold change Tl+ flux [14] 0.0419 | log fold change Tl+ flux [15] -0.0166 | log fold change Tl+ flux [16] -0.0112 | log fold change Tl+ flux [17] -0.00155

O=C(ON(C(=O)c1ccc(F)cc1)C1C2CC3CC(C2)CC1C3)c1ccc(F)cc1 (configuration not stated)
inactive: log fold change Tl+ flux [8] 0.0231 | log fold change Tl+ flux [9] -0.0234 | log fold change Tl+ flux [10] 0.00474 | log fold change Tl+ flux [11] 0.0374 | log fold change Tl+ flux [12] 0.0901 | log fold change Tl+ flux [13] 0.0436 | log fold change Tl+ flux [14] -0.0159 | log fold change Tl+ flux [15] 0.00798 | log fold change Tl+ flux [16] 0.0539 | log fold change Tl+ flux [17] 0.0295

COC(=O)c1cnn(C(=O)Nc2c(C)cccc2C)c1C(OC)OC
inactive: log fold change Tl+ flux [8] -0.0549 | log fold change Tl+ flux [9] -0.00196 | log fold change Tl+ flux [10] -0.0264 | log fold change Tl+ flux [11] -0.029 | log fold change Tl+ flux [12] 0.033 | log fold change Tl+ flux [13] 0.02 | log fold change Tl+ flux [14] -0.0504 | log fold change Tl+ flux [15] -0.0443 | log fold change Tl+ flux [16] 0.00703 | log fold change Tl+ flux [17] 0.00968

CCN(CC)CCCOc1ccc(Nc2nccc(-c3c(-c4cccc(NC(=O)c5c(F)cccc5F)c4)nn4ccccc34)n2)cc1F
inactive: inhibition [3] -5% | outcome [6]
active: growth inhibition [1] 99% | inhibition [2] 86% | growth inhibition [4] 100%

Cn1c(C(F)(F)F)nnc1S(=O)(=O)Cc1ccc(-c2csnn2)cc1
active: log fold change Tl+ flux [11] 0.114
inactive: log fold change Tl+ flux [8] 0.0645 | log fold change Tl+ flux [9] 0.0098 | log fold change Tl+ flux [10] 0.0485 | log fold change Tl+ flux [12] 0.00754 | log fold change Tl+ flux [13] 0.0229 | log fold change Tl+ flux [14] -0.0587 | log fold change Tl+ flux [15] 0.0374 | log fold change Tl+ flux [16] -0.0154 | log fold change Tl+ flux [17] -0.0301
